From PubChem BioAssay (Tox21) come the findings set out here.

Each structure is given as a SMILES string. “And” between values parts separate entries of the source, which are not always exact repeats. Identical values can stand only once. Unmarked numbers belong to inactive results. Records with an inconclusive call do not appear. The source made the active and inactive calls. Unless noted, calls follow the shape of the dose curve; as a rule, active = well fitted curve in the direction sought with a large enough effect in the repeat runs; inconclusive = weak or mixed curves; inactive = no such curve, though single readings can be large; an effect the other way counts as inactive or inconclusive.

For assay [1], the target named is Thyrotropin receptor (Homo sapiens) (UniProt P16473). Kind of assay: qHTS assay to identify small molecule agonists of the thyroid stimulating hormone receptor (TSHR) signaling pathway (AID 1224843; calls by dose curve; also: nearly all actives have a fitted effect of over 45% in size). The procedure, abridged:
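A cell-based cAMP HTRF format was run in TSHR-transfected HEK293 cells, 800 per well. Treatment: 30 min, room temperature. Detection: 1 h with labelled cAMP and anti-cAMP cryptate. Concentration-response over 15 points, three replicates.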
A general note: qHTS replaces the single test concentration by a dilution series.

Assay [2] can be described thus: qHTS assay to identify small molecule agonists of the hypoxia (HIF-1) signaling pathway - cell viability counter screen (AID 1224844; calls by dose curve; also: nearly all actives have a fitted effect of over 50% in size). The method in brief: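 In this counter screen, HRE-bla ME-180 cell viability after 17 hrs of compound exposure at 37C was read by CellTiter-Glo luminescence, multiplexed with the beta-lactamase reporter measurement.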
Assay [3] can be described thus: qHTS assay to identify small molecule agonists of H2AX (AID 1224845; active = well fitted activation curve with a large enough effect in the signal ratio in the repeat runs, not every such curve was filed as active; the % refers to the signal ratio). The procedure, abridged:
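Phospho-H2AX Ser139 measured by HTRF (ex 320 nm; em 665 and 620 nm) after 24 hr antibody incubation. Compounds, 15 concentrations, 0.76% DMSO, were applied to CHO-K1 cells for 3hr at 37C before lysis.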

Assay [4] in a line: qHTS assay to identify small molecule agonists of the hypoxia (HIF-1) signaling pathway (AID 1224846; active = well fitted activation curve with a large enough effect in the signal ratio in the repeat runs, not every such curve was filed as active; the % refers to the signal ratio). The procedure, abridged:
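ME-180 HRE-bla reporter cells; compounds in DMSO, 17 h at 37C; read-out beta-lactamase via CCF4-AM FRET.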

Assay [5] in a line: qHTS assay to identify small molecule agonists of H2AX - cell viability counter screen (AID 1224847; calls by dose curve; also: top concentration of the series differs between compounds; nearly all actives have a fitted effect of over 30% in size). The method in brief: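 Quantitative HTS viability measurement: CHO-K1 wild-type cells in serum (10% FBS) medium, short 3 hr drug exposure at 37C with 0.76% DMSO, CellTiter-Glo luminescent detection.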
A short description of assay [6]: qHTS assay to identify small molecule antagonists of the estrogen related receptor (ERR) signaling pathway from Tox21 library (AID 1224848). Also: nearly all actives have a fitted effect of over 50% in size. The procedure, abridged: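 ERR cell line, 2,000 cells/well. 6 h settle, then compound (DMSO) added; 18 h at 37 C; ONE-Glo luminescence after 30 min RT.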
Assay [7] in a line: qHTS assay to identify small molecule agonists of the estrogen related receptor (ERR) signaling pathway from Tox21 library (AID 1224849; calls by dose curve; also: nearly all actives have a fitted effect of over 15% in size). The following applies: ERR reporter cell line, ONE-Glo luciferase, 18 h. The method in brief: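 Luciferase activity in ERR pathway reporter cells served as the agonist readout; exposure lasted 18 h at 37 C, with ONE-Glo detection after 30 min at room temperature.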

The nature of assay [8]: qHTS RealTime-Glo MT Cell Viability Assay in HepG2 cells - 24 hour (AID 1224867). Also: nearly all actives have a fitted effect of over 50% in size. The procedure, abridged: (§1)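 Luminescence read-out: viable HepG2 cells reduce a prosubstrate to a NanoLuc substrate, giving a signal proportional to live cell number. Reads taken at 0, 8, 16, 24, 32 and 40 h of compound exposure at 37 C.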
Assay [9] can be described thus: qHTS RealTime-Glo MT Cell Viability Assay in HEK293 cells - 32 hour (AID 1224868). Also: top concentration of the series differs between compounds; nearly all actives have a fitted effect of over 50% in size. The procedure, abridged:
(§2)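 Nonlytic real-time viability readout: viable cells convert prosubstrate to NanoLuc substrate, giving luminescence proportional to live cell number. HEK293, 600 cells/well, compound added after 5 h, continuous culture at 37 C.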

Assay [10] in a line: A CellTox Green Cytotoxicity Assay to monitor cytotoxicity in HEK293 cells - 0 hour (AID 1224869). Also: nearly all actives have a fitted effect of over 50% in size. The procedure, abridged: (§3)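 Real-time, in one plate: 600 HEK293 cells/well with dead-cell DNA dye, pinned compound after 5 h, 37 C incubation over 40 h; viable cells give no appreciable fluorescence.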
Assay [11] can be described thus: qHTS RealTime-Glo MT Cell Viability Assay in HepG2 cells - 40 hour (AID 1224870). Also: nearly all actives have a fitted effect of over 50% in size. The procedure, abridged: (§4)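 Real-time viability: cells seeded at 600 per well together with NanoLuc and cell-permeant prosubstrate, compounds added after 5 h incubation. Luminescence tracked at 0, 8, 16, 24, 32 and 40 h of exposure.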
A short description of assay [12]: A CellTox Green Cytotoxicity Assay to monitor cytotoxicity in HEK293 cells - 40 hour (AID 1224871). Also: nearly all actives have a fitted effect of over 45% in size. Also: potency is read from the fitted curve at half-maximal effect. The procedure, abridged: as §3
Assay [13] in a line: qHTS RealTime-Glo MT Cell Viability Assay in HEK293 cells - 16 hour (AID 1224872). The method in brief:
as §2

Assay [14] can be described thus: qHTS RealTime-Glo MT Cell Viability Assay in HepG2 cells - 8 hour (AID 1224873). Also: nearly all actives have a fitted effect of over 55% in size. The procedure, abridged: as §4
A short description of assay [15]: qHTS RealTime-Glo MT Cell Viability Assay in HEK293 cells - 40 hour (AID 1224874). Also: nearly all actives have a fitted effect of over 50% in size. The settings on record: RealTime-Glo luminescence; max response: stronger effect = lower value. The method in brief:
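Kinetic, non-lysing viability readout. Seed HEK293 (600/well) with reagent, incubate 5 h at 37 C/5% CO2, pin 23 nL compound in DMSO, incubate at 37 C, read luminescence at 0, 8, 16, 24, 32, 40 h.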

Assay [16] in a line: A CellTox Green Cytotoxicity Assay to monitor cytotoxicity in HEK293 cells - 24 hour (AID 1224875). Also: nearly all actives have a fitted effect of over 45% in size. Also: potency is read from the fitted curve at half-maximal effect. The procedure, abridged: as §3
A short description of assay [17]: A CellTox Green Cytotoxicity Assay to monitor cytotoxicity in HepG2 cells - 16 hour (AID 1224876). Also: nearly all actives have a fitted effect of over 45% in size. Also: potency is read from the fitted curve at half-maximal effect. The method in brief:
(§5)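 Cytotoxicity was tracked as dead-cell DNA fluorescence in HepG2 cells treated with test compounds at 37 C; each time-point value comes from one kinetic series spanning 0, 8, 16, 24, 32 and 40 h.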

A short description of assay [18]: qHTS RealTime-Glo MT Cell Viability Assay in HepG2 cells - 32 hour (AID 1224877). Also: nearly all actives have a fitted effect of over 55% in size. The procedure, abridged:
as §1

A short description of assay [19]: A CellTox Green Cytotoxicity Assay to monitor cytotoxicity in HepG2 cells - 24 hour (AID 1224878). Also: nearly all actives have a fitted effect of over 45% in size. Also: potency is read from the fitted curve at half-maximal effect. The procedure, abridged:
as §5

Assay [20] is described as follows: A CellTox Green Cytotoxicity Assay to monitor cytotoxicity in HepG2 cells - 40 hour (AID 1224879). Also: nearly all actives have a fitted effect of over 40% in size. Also: potency is read from the fitted curve at half-maximal effect. The method in brief:
as §5
% is scaled to controls: 0 for no effect and ±100 for the full control effect.

Thyrotropin receptor (Homo sapiens), sequence (P16473 whole entry, looked up): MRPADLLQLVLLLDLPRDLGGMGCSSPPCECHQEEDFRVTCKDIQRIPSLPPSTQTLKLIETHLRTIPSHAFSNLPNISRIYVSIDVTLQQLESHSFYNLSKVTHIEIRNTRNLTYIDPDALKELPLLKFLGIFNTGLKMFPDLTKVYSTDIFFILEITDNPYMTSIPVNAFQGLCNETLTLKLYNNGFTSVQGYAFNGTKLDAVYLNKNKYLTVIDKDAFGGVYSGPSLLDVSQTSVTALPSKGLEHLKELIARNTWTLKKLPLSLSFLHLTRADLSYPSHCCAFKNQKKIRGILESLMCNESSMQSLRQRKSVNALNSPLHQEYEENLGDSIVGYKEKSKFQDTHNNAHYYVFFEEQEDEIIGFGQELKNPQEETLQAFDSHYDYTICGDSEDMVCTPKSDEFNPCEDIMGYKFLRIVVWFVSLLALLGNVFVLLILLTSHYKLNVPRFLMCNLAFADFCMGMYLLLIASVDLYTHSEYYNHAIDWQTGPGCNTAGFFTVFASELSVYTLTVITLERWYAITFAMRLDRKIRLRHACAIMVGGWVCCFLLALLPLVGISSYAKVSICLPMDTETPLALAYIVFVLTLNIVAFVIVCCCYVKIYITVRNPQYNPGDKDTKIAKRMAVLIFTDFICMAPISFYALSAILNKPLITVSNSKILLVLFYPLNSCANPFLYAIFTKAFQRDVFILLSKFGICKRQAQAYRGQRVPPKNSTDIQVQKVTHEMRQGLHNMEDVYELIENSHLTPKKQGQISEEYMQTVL

Regarding `C=C(C)C(=O)OCC1CO1` (stereo not given), the Potency entry in assay [1], in assay [2], in [3], in assay [5], in assay [6] and in assay [8] was “inactive” in each case. Also, the Potency entry in assay [9], in assay [10], in [11], in assay [12], in assay [13] and in assay [14] was “inactive” throughout. Besides, the Potency result in [16], in assay [17], in assay [18], in assay [19] and in assay [20] was “inactive” each time. The outcome in assay [4] was inactive. Also, the activity change, positive = activation in [7] (at 92.4 µM (top of the series)) is -2.17% and 2.32%. Besides, in assay [15], the max response is 9.74% and -15.3%.

Turning to `O=Cc1ccco1`, the Potency result in [1], in assay [2], in assay [3], in assay [5], in assay [6] and in assay [8] was “inactive” each time. In addition, the Potency entry in assay [9], in assay [10], in assay [11], in assay [13], in assay [14] and in assay [17] was “inactive” throughout. For the same molecule, the Potency result in assay [18], in assay [19] and in [20] was “inactive” throughout. Also, in [4], the molecule was called inactive. Also, in assay [7] (at 92.4 µM (top of the series)), the activity change, positive = activation was 0.408% and 7.35%. Moreover, the max response in assay [15] is -0.5%.

As for `Nc1ccncc1`, the Potency entry in assay [1], in assay [2], in assay [3], in assay [5], in assay [8] and in [9] was “inactive” throughout. In addition, the Potency result in [10], in [11], in assay [12], in [13], in [14] and in [16] was “inactive” each time. The Potency result in assay [17], in assay [18], in assay [19] and in assay [20] was “inactive” throughout.

Consider `CCC(C)(C)c1ccc(O)cc1`, for which the Potency entry in assay [1], in [2], in assay [3], in [6], in assay [8] and in assay [9] was “inactive” throughout. Moreover, the Potency entry in assay [10], in assay [11], in [13] and in [18] was “inactive” throughout. Also, the call in assay [4] was inactive. Moreover, the activity change, positive = activation in assay [7] (at 42.5 µM (top of the series)) is -6.2%; in assay [7] (at 92.4 µM (top of the series)) it was -16.7% and -1.98%. Also, the max response in [15] was -5.76% and -0.143%. For the same molecule, the Potency was 49.5 µM (active) and 49 µM (active) in assay [16]; 44.1 µM (active) and 43.6 µM (active) in assay [17]; 49.5 µM (active) and 43.6 µM (active) and 23.9 µM (active) in [19]; 44.1 µM (active) and 38.9 µM (active) and 21.3 µM (active) in assay [20].

Take `C#C[C@]1(O)CC[C@H]2[C@@H]3CCC4=CC(=O)CC[C@]4(C)[C@H]3CC[C@@]21C`: the Potency entry in assay [1], in [2], in [3], in [8], in assay [9] and in assay [10] was “inactive” each time. The Potency result in [11], in assay [13], in assay [14], in assay [17], in [18] and in [19] was “inactive” each time. In addition, in [12], the Potency is 49 µM (active). The max response in assay [15] is -4.36% and -16.3%.

Regarding `C1=Cc2cccc3cccc1c23`, the Potency result in assay [1], in assay [2], in assay [3], in [5], in assay [6] and in [8] was “inactive” each time. The Potency entry in assay [9], in assay [10], in [11], in assay [13], in assay [17] and in assay [18] was “inactive” in each case. The Potency entry in [19] and in assay [20] was “inactive” in each case. The call in [4] was inactive. In assay [7] (at 92.4 µM (top of the series)), the activity change, positive = activation was -16.5% and -13.1%. For the same molecule, the Potency in assay [12] and in [16] was 49 µM (active) in each case. In addition, the max response in [15] is -3.56% and 0.553%.
